This is a sample that favours compounds with a hit; in the whole collection about 1.5% have one here.
Polio RdRp inh = poliovirus RNA polymerase inhibition; poliovirus polymerase elongation, fluorescence polarization; hits give low values; % elongation, % (compound at 16.7 µg/mL); 0.66% of 150,000 active; AID 588519; in the data active = % elongation below about 90%
Mtb MbtI inh = blocks the Mycobacterium tuberculosis siderophore enzyme MbtI; P9WFX0; purified MbtI enzyme, fluorescence intensity read-out; inhibition, % (no concentration beside the values); 0.89% of 100,000 active; in the data active = inhibition mostly above about 56%, no sharp cut-off; inactive = mostly below about 77%
Target sequence (P9WFX0 whole entry, looked up): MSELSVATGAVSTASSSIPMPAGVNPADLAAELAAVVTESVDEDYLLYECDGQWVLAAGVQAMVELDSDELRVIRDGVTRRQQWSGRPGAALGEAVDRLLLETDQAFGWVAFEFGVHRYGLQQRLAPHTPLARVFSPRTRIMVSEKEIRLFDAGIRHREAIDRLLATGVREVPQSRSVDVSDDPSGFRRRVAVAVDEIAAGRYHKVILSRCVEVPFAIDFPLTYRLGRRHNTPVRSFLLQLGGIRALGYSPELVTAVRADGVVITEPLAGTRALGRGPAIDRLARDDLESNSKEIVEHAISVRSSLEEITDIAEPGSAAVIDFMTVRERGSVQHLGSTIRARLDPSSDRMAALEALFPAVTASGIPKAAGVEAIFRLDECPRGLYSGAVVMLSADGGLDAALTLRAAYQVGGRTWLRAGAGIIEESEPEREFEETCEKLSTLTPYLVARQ
Mtb MenB inh = Mtb MenB enzyme inhibition; MenB enzyme assay, absorbance read-out; inhibition, % (no concentration beside the values); P9WNP5; 0.43% of 100,000 active; AID 540299; in the data active = inhibition above about 21%, passing the limit was not always enough
A number is an active result; n = inactive; x = no result given; ! = not active in a repeat.

SMILES	Polio RdRp inh	Mtb MbtI inh	Mtb MenB inh
COc1ccc(C(=O)CSc2nnc(-c3ccco3)c(-c3ccco3)n2)cc1	n	n	29.9
Cc1c(C(=O)N(C)c2cccc(C(F)(F)F)c2)sc2nc3n(c(=O)c12)CCCCC3	n	x	x
O=C1CCCC(O)=C1N=Nc1ccccc1C(=O)O	n	n	n
CN(CC(=O)N1CCCc2ccccc21)S(=O)(=O)c1ccc2c(c1)OCCO2	n	n	n
NC(=O)c1c(N)sc2c1CCCCC2	78.0	n	n
CC(C)C[C@H](NC(=O)[C@@H](O)[C@H](N)Cc1ccccc1)C(=O)O	n	n	n
NC(=O)CN1C(=O)C(O)(CC(=O)/C=C\c2ccccc2)c2ccccc21 (stereo not given)	n	n	43
O=C1CCCC(O)=C1C1(O)C(=O)c2ccccc2C1=O	79	n	n
Cc1ccc(C(=O)NCC2CCCO2)cc1 (stereo not given)	n	n	n
CC(C)Cc1ccc(S(=O)(=O)N2CC(C)CC(C)C2)cc1 (stereo not given)	x	n	x
CCOC(=O)CN1CC23C=CC(O2)C(C(=O)NCc2ccc(OC)cc2)C3C1=O (stereo not given)	n	n	n
COc1ccc(NC(=O)c2c(NCc3ccc(C)o3)sc3c2CCC(C)C3)cc1 (stereo not given)	n	x	x
CCN(CC)c1ccc(NC(=S)NC(C)C)cc1	n	n	n
Cc1ccccc1Cn1c(=O)n(CCC(=O)NCCc2ccccc2)c(=O)c2ccccc21	n	n	n
CN(c1ccc(O)cc1)c1nc(O)c(C2=c3ccccc3=NC2=O)s1	n	n	n
O=C(O)C1CCCN1/C=C/C(=O)C(F)(F)F (stereo not given)	n	n	n
O=C(CSc1ccccc1Cl)c1ccco1	n	n	x
Cc1ccc2nc(-c3c[nH]c4ccccc34)c(Nc3ccccc3)n2c1	n	x	x
Cc1ccc2nc(C)cc(C(=O)O)c2c1	n	n	33
O=C(N/N=C/c1ccco1)C1CN(S(=O)(=O)c2ccccc2)CCN1S(=O)(=O)c1ccccc1 (stereo not given)	n	84	n
COC(=O)C1C(c2ccc(OC)c(OC)c2)C(C(=O)OC)S(=O)(=O)CS1(=O)=O (stereo not given)	n	n	n
Cc1ccc(NC(=O)CN2C(=O)C(c3ccc(C(C)(C)C)cc3)=NC2(C)C)cc1	32.0	x	x
CC1CC(C)CN(C(=O)Cn2cnc3c2c(=O)n(C)c(=O)n3C)C1 (stereo not given)	n	n	n
O=C1Cc2ccccc2C(=O)N1Cc1ccco1	76	n	x
O=C(O)/C=C1/C(=O)Nc2ccccc21	n	n	n
SMILES	Polio RdRp inh	Mtb MbtI inh	Mtb MenB inh
NS(=O)(=O)c1ccc(N=CC2=C(O)c3ccccc3C2=O)cc1	n	x	n
O=C1NC(=O)N(CCc2ccc(F)cc2)C(=O)/C1=C\c1ccc(O)c(O)c1	n	51	n
O=C(N/N=C1/CCS(=O)(=O)c2ccc(F)cc21)c1ccccn1	90.0	n	n
N=C(N)SCP(=O)(c1ccccc1)c1ccccc1	n	n	49.0
Nc1ccc(C(=O)NN=C2C3CC4CC2CC(O)(C4)C3)cc1	n	n	n
CC(C)CN1C(=O)c2ccc(C(=O)NCc3ccccn3)cc2C1=O	n	n	n
CC12CN3CC(C)(C1=O)C(=O)C(C)(C3)C2=O	n	n	n
Cc1cc(C)c2c(=O)n(C(=O)c3cccs3)sc2n1	n	100.0	n
O=C(OCN1C(=O)c2ccccc2C1=O)c1ccc2c(c1)C(=O)N(Cc1ccco1)C2=O	n	n	n
O=C1CSC(=S)N1/N=C/c1cc(Br)cc(Br)c1O	90.0	n	n
O=C(O)C1CC(c2ccccc2)=NO1 (stereo not given)	n	n	n
Cc1cc(C)n2nc(C(=O)Nc3sc4c(c3C(N)=O)CCC4)nc2n1	n	n	n
COc1ccc(Cn2c(=O)[nH]c3cc(C(=O)NC4CCN(Cc5ccccc5)CC4)ccc32)cc1	n	n	30
CN1C(=O)Cc2cc(S(=O)(=O)CCC(=O)Nc3cccc(C(F)(F)F)c3)ccc21	n	x	x
COC(=O)/C=C1/OC(c2ccccc2)=CC1=O	n	89.4	n
CC(C)(C)c1cc(N/C=C/C(=O)c2ccc(Cl)cc2)no1	n	n	n
CC1CCCCN1CCNC(=O)c1nc(-c2cccnc2)no1 (stereo not given)	n	n	n
Cc1cc(C(C)(C)CC(C)(C)C)ccc1OCCOCC[N+](C)(C)Cc1ccccc1	94!	n	n
O=C(NC1CCS(=O)(=O)C1)Sc1ccccc1 (stereo not given)	n	51.5	n
Cc1cc(C)c(C#N)c(SCC(=O)Nc2ccccc2C#N)n1	n	x	x
O=C(CN1CCc2ccccc21)Nc1cccc(F)c1	n	n	n
O=C(O)Cn1c2c(c3ccccc31)CSc1ccc(Cl)cc1-2	n	95.6	n
C=CCn1c(C(C)Oc2ccc(Cl)cc2)n[nH]c1=S (stereo not given)	n	65	n
CCOC(=O)C1CCN(c2c(C(=O)c3ccc(OCC)cc3)cnc3ccc(OC)cc23)CC1	n	x	x
NNC(=O)c1cccc(S(=O)(=O)Nc2ccccc2Cl)c1	n	n	n
SMILES	Polio RdRp inh	Mtb MbtI inh	Mtb MenB inh
Cc1cc(=O)[nH]c(SC(C)C(=O)Nc2ccccc2)n1 (stereo not given)	n	n	n
CC(C)c1ccc(N2C(=O)Cc3c2nc(N)c2c(N)nc(N4CCCC4)c(C#N)c32)cc1	n	n	n
N#CC1=C(N)Oc2c(c(=O)oc3ccccc23)C1C1CC=CCC1 (stereo not given)	n	n	n
CCc1ccc(CNC(=O)c2ccc(CSCc3ccc(C)cc3)o2)cc1	n	n	n
O=C1N=c2ccccc2=C1c1sc(N2CCCCC2)nc1O	58	n	n
O=c1[nH][nH]c(=S)n1CC1CCCO1 (stereo not given)	n	n	n
COc1ccc(C(=O)c2oc3ccccc3c2NC(=O)COc2c(C)cc(C)cc2C)cc1	n	x	x
COC(=O)c1cc(NC(=S)NN2CCOCC2)cc(C(=O)OC)c1	n	n	45
OCc1nc2ccccc2n1Cc1ccccc1Cl	n	n	n
CN1CCC(N(C)C(=S)Nc2ccccc2)CC1	n	n	n
C[N+](C)(Cc1ccccc1)Cc1ccccc1	n	x	n
NC(=O)CSc1nnc2scc(-c3ccc(Cl)cc3)n12	n	n	n
COc1ccccc1-c1c(C)nn2c(N3CCN(c4cccc(Cl)c4)CC3)cc(C)nc12	n	x	x
Cc1ccc(/C=C2/SC(=O)NC2=S)o1	n	n	n
O=C(OCC1CCCN2CCCCC12)C1CCNCC1 (stereo not given)	n	x	n
Cc1cc(C(=O)NN2C3CSC2CS3)no1	n	n	75.4
Fc1ccc(NC(=S)N2CCCCC2)cc1	n	n	n
COC(=O)c1sccc1NC(=O)Nc1cn(C)c(=O)c2ccccc12	n	n	n
CC(C)c1cc(C(=O)O)n(C)n1	n	n	n
S=c1nc(Cc2cccs2)[nH]c2ccccc12	n	n	n
O=C(CC1SC(=O)N(c2ccccc2)C1=O)Nc1ccccc1 (stereo not given)	n	n	n
O=C(Cn1c(=O)n(CCCC(=O)NC2CCCC2)c(=O)c2ccccc21)NCCC1=CCCCC1	n	n	n
